Screening data (PubChem)
TRPML1 blocker = inhibitors of human TRPML1 channel | Q9GZU1 | TRPML1-inducible cells, Ca2+ dye fluorescence, FDSS; hits give low values; inhibition of EC80 agonist-evoked calcium signal | activity change, negative = inhibition, % (no concentration beside the values) | hit rate 0.02% among 390,000; in the data active = activity change below about -50%; inconclusive = between about -30% and that limit;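 note: stimulus is agonist 54-4 at its EC80 concentration; % is set by controls: 0 for no effect and ±100 for the full control effect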
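TRPML1-DL cells, Tet-induced overnight (~16 h, 37 °C) at 1,500 cells/well, were loaded with Ca8 no-wash dye plus quencher for 45-90 min at room temperature. Compounds were pinned during FDSS kinetic reading; agonist 54-4 at EC80 (4 uM final) then added.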
DRD3 agonist = D3 dopamine receptor (human) agonism. P35462. D3R DiscoveRx beta-arrestin cells, luminescence, 90 min. max activation, %. hit rate 0.58% among 410,000. AID 652048; in the data active = max activation above about 30%; note: 0% is about no effect
Target sequence (P35462 whole entry, looked up): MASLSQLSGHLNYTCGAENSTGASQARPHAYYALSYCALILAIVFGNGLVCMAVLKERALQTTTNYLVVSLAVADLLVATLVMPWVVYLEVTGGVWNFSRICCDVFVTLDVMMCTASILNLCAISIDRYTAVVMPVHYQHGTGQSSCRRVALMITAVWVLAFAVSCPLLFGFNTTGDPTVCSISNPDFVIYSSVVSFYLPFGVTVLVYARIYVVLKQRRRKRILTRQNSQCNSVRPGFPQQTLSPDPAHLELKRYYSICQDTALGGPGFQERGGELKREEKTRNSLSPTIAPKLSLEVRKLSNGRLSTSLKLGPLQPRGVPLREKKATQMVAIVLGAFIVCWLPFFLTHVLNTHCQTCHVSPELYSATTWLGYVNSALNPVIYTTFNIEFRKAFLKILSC
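Cells at 1500/well, incubated overnight, then treated with pinned compounds (dopamine as control) for 90 min at 37 degrees C. DiscoveRx reagent added for 30 - 60 minutes at room temperature; luminescence read.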
TRPML1 agonist = activates the human TRPML1 channel. Q9GZU1. TRPML1-expressing cells, Ca2+ dye fluorescence, FDSS. activation, % (test concentration not listed). hit rate 0.12% among 410,000. AID 624414; in the data active = activation above about 50%; inconclusive = mostly about 30% to 49%; note: 0% is about no effect
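Calcium fluorescence on an FDSS kinetic reader gave the read-out. Tet-induced TRPML1-DL cells were plated overnight, dye-loaded (Ca8 with quencher, 45-90 min, room temperature, dark), then read 110 s after compound addition, and again 110 s after 4uM final 54-4 (EC80).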
D3 antag = blocks the human D3 dopamine receptor; P35462; D3R cells, DiscoveRx beta-arrestin luminescence, antagonist mode; hits give low values; max response, negative = inhibition, %; hit rate 2.5% among 360,000; in the data active = max response below about -50%; inconclusive = no clear call, values can overlap the other calls; note: % is set by controls: 0 for no effect and ±100 for the full control effect
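Cells plated overnight at 1500 cells/well, then exposed to library compounds with dopamine controls for 90 minutes at 37 degrees C. DiscoveRx reagent added for 30–60 minutes at room temperature; luminescence read, quantitative HTS format.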
Numbers without * were called inactive; ? = inconclusive; . = no result shown. The list is not random: actives were taken first. Their share in the collection is about 2.9%.

SMILES	TRPML1 blocker	DRD3 agonist	TRPML1 agonist	D3 antag
COc1ccc([C@H]2CC(=O)C=C(c3ccc4ccccc4c3)C2)cc1OC	-5	42*	2	38
Nc1ccn(CC(=O)NCCNc2ccc([N+](=O)[O-])cn2)c(=O)n1	-3	98*	0	7
COc1cccc(OC)c1OCCNCC1COc2ccccc2O1 (stereo not given)	3	-84	-1	-94*
S=c1[nH]nc(-c2cccnc2)n1Cc1ccccc1	-4	-7	-1	-53*
CC(=O)c1ccc(-c2ccc(-c3cc(=O)oc4c(C(C)C)ccc(C)c34)cc2)cc1	-1	-7	64*	-7
CCc1cccc(NC(=O)CC(c2ccc(OC)cc2)N2Cc3ccccc3C2=O)c1 (stereo not given)	-12	-22	1	.
CCOC1=C2[C@H](c3ccccc3)N(S(=O)(=O)c3ccc(C)cc3)C(C(C)(C)C)[C@H]2n2c(=O)n(-c3ccccc3)c(=O)n2C1 (stereo not given in full)	-19	6	0	0
COc1cccc(CNc2ccc3[nH]c(=O)[nH]c3c2)c1OCc1ccc(F)cc1	3	-12	1	-54*
c1cncc(-c2csc(-c3cccnc3)n2)c1	3	-6	3	-11
O=C(CCCN1CCOC(c2ccccc2)C1)c1ccc(F)cc1 (stereo not given)	21	-26	2	-86*
COc1ccc(C(=O)CN2C(=O)c3ccccc3S2(=O)=O)cc1	7	0	1	2
Cc1ccc2c(c1)C(C)CC(C)(C)N2C(=O)CN1CCN(C)CC1 (stereo not given)	-15	-23	0	-93*
CC(NCCCSc1ccccc1)C(O)c1ccc(O)cc1 (stereo not given)	-6	-14	-1	-62*
Cc1ccc(-c2nn(-c3cccc(F)c3)cc2CN2CCN(c3ccccn3)CC2)o1	6	-3	2	-70*
O=C(Nc1ccc(F)cc1)Nc1ccc([N+](=O)[O-])cn1	-11	-4	0	-11
Cc1nn2c3c(cnc2c1-c1ccc(F)cc1)C(=O)CC(c1ccccc1)C3 (stereo not given)	0	-7	0	.
COc1cc(Cl)c(S(=O)(=O)N2CCCC2)cc1Cl	-7	1	0	58
Cc1ccc(-c2c(C)n3c4c(=O)n(C)c(=O)n(C)c4nc3n2CCCO)cc1	-13	37*	2	.
COc1ccccc1N(C(=O)Cn1nnc(-c2ccc(C)o2)n1)C(C(=O)NC1CCCC1)c1ccncc1 (stereo not given)	25	-18	0	-53*
O=C(c1ccc(Cl)c(S(=O)(=O)Nc2ccc(F)cc2)c1)N1CCN(c2ccccn2)CC1	5	38*	1	33
CCOC(=O)c1cccc(NC(=O)N2Cc3ccccc3Oc3ncccc32)c1	-6	3	0	.
COc1ccc(-c2cn3nc(SCC(=O)Nc4cccc(C)c4C)ccc3n2)cc1	47	3	-1	.
Cc1nn2c(=O)cc(COC(=O)c3ccc(NC(=O)CCc4ccccc4)cc3)nc2s1	29	10	2	.
CCCCn1nnnc1C(c1ccccc1)N1CCN(C/C=C/c2ccccc2)CC1 (stereo not given)	.	-15	1	-71*
CCOc1ccc(Nc2nnc(SCc3nc4ccccc4c(=O)[nH]3)s2)cc1	17	-16	-1	-62*
SMILES	TRPML1 blocker	DRD3 agonist	TRPML1 agonist	D3 antag
COC(=O)c1sccc1NC(=O)CSc1ccccc1NS(=O)(=O)c1ccc(Cl)cc1	4	2	1	-59*
CCCOC1(C(F)(F)F)NC(=O)N(c2cccc(Cl)c2)C1=O (stereo not given)	-4	-19	1	.
COc1ccc(CCC(C)NCc2cccc(Br)c2)cc1 (stereo not given)	43	-8	-1	-68*
O=S(=O)(Nc1ccc(-c2nc3cccnc3s2)cc1)c1cccs1	-5	12	0	-14
COc1ccc(C2=CC(=O)CC(c3ccc(OC)cc3)C2)cc1 (stereo not given)	-8	-12	-1	-10
CC(=O)Nc1cc(C(=O)NCc2ccc(C)cc2)ccc1Sc1ccc(C)cc1	-11	-7	1	.
O=C(CCN1C(=O)/C(=C/c2cccs2)SC1=S)Nc1ccccc1O	-12	-1	1	10
CN1CCN(CCOCCOc2ccc(Br)cc2Cl)CC1	-3	-20	0	-61*
O=C(O)c1ccc(S(=O)(=O)/N=C2\C=C(Nc3ccccc3F)C(=O)c3ccccc32)cc1	6	-28	2	-107*
OC(C1=C/C(=C\c2ccncc2)c2ccccc21)c1ccncc1 (stereo not given)	.	.	0	.
O=C(C#Cc1ccccc1)c1cccc([N+](=O)[O-])c1	9	-8	3	-56*
COc1ccc(C(CNc2ncnc3sc(C)c(C)c23)N(C)C)cc1 (stereo not given)	?	-14	2	-71*
CCOc1ccccc1NC(=O)CC1Nc2cc(C)c(C)cc2NC1=O (stereo not given)	-7	-5	-1	-17
CN(C)c1ccc(C2C3=C(CCCC3=O)OC3=C2C(=O)CCC3)cc1	-13	0	-1	-55*
CSc1ccc(C(=S)N2CCCCCC2)cc1	1	7	2	-9
N#Cc1c(N)n(Cc2ccccc2)c(=O)c2cc([N+](=O)[O-])ccc12	-7	-15	0	-27
COc1cc(/C=C(\C#N)C(=O)NCC2CCCO2)ccc1OC(=O)c1ccco1 (stereo not given)	31	-10	1	-53*
CCCCN(C)c1nnc(NC(=O)Nc2cccc(C(C)=O)c2)s1	-18	0	0	.
Cc1ccc(/C=C/C(=O)c2cc(Br)ccc2OC(=O)c2ccco2)cc1	42	-7	0	-28
CCOC(=O)CN(C(=O)Cn1nnc(-c2ccc(OC)cc2)n1)C(C(=O)NC1CCCC1)c1ccc(F)cc1 (stereo not given)	10	-7	2	-11
CCOC(=O)C1CCN(Cc2ccc(OC)cc2OC)CC1	-5	-11	-1	-6
CCC(=O)Nc1cc(C(=O)NCC2CCCN2CC)c(OC)cc1N(C)C (stereo not given)	2	-38	1	-91*
CCOC(=O)c1nnc(-c2ccccc2)nc1Sc1c(Cl)cccc1Cl	10	-15	2	?
CC1(C)CC1C(=O)Nc1ccc([N+](=O)[O-])cc1Br (stereo not given)	-3	1	0	72
Cc1cn2c(=O)cc(COc3ccc(NC(=O)c4ccc(C(C)(C)C)cc4)cc3)nc2s1	-1	51*	-1	.
SMILES	TRPML1 blocker	DRD3 agonist	TRPML1 agonist	D3 antag
O=C(c1ccccc1)N1CCN(Cc2c[nH]c3ccccc23)CC1	4	2	2	-85*
CCOc1cc(CN2CCSCC2)ccc1O	-6	-26	0	?
Cc1ccc2cccc(OCC(=O)Nc3ccc4c(c3)OCO4)c2n1	-2	4	1	-2
OC(COc1c(Br)cc(Br)cc1Br)CN1CCOCC1 (stereo not given)	9	2	-1	0
C/C(=N\O)c1cc(Cl)cc(Cl)c1O	4	-3	0	-14
C=CCN1CCN(C(c2ccccc2)c2nnnn2CCC(C)C)CC1 (stereo not given)	-7	-10	-1	-82*
COc1cccc(NC(=O)C(OC(=O)/C=C/c2ccc3c(c2)OCO3)c2ccccc2)c1 (stereo not given)	3	-4	1	-55*
CCOC(=O)c1ccccc1NC(=O)c1cnc(N2CCOCC2)c2ccccc12	1	11	2	.
